Laboratory results published in PubChem BioAssay (Tox21).
Records with an inconclusive call do not appear. Activity calls are given as the source filed them. Unless noted, calls come from the whole dose curve; as a rule, active = well fitted curve in the direction sought with a large enough effect in the repeat runs; inconclusive = weak or mixed curves; inactive = no such curve, though single readings can be large; an effect the other way counts as inactive or inconclusive.

Columns and labels:
[1] = qHTS assay to identify small molecule agonists of the hypoxia (HIF-1) signaling pathway - cell viability counter screen (AID 1224844; calls by dose curve; note: nearly all actives have a fitted effect of over 50% in size; note: potency is the fitted concentration of half-maximal effect)
In short: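 Luminescent ATP content (CellTiter-Glo, 30 min, room temperature) served as the viability measure in HRE-bla ME-180 cells exposed to compounds for 17 hrs in low-serum medium (0.5% dialyzed FBS).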

[2] = qHTS assay to identify small molecule agonists of the hypoxia (HIF-1) signaling pathway (AID 1224846; active = well fitted activation curve with a large enough effect in the signal ratio in the repeat runs, not every such curve was filed as active; the % refers to the signal ratio)
In short: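 Measured by blue/green FRET after loading CCF4-AM: beta-lactamase expressed from a hypoxia response element in ME-180 cells. Test agents were delivered in DMSO and left 17 hrs; cells had been plated 5 hrs earlier in low-serum (0.5% dialyzed FBS) medium.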

[3] = qHTS assay to identify small molecule agonists of H2AX - cell viability counter screen (AID 1224847; calls by dose curve;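 note: wild-type CHO-K1 cells; top concentration of the series differs between compounds; nearly all actives have a fitted effect of over 30% in size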)
In short: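 CHO-K1 cells plated overnight at 37C, then exposed 3 h at 37C to compounds at 15 concentrations (0.76% DMSO final). Viability by CellTiter-Glo luminescence after 30 min at room temperature.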

[4] = qHTS RealTime-Glo MT Cell Viability Assay in HepG2 cells - 24 hour (AID 1224867); note: nearly all actives have a fitted effect of over 50% in size
In short: (§1)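 Viability was tracked continuously by NanoLuc luminescence from prosubstrate reduced by living HepG2 cells, at successive time points over 40 h of compound exposure. Cells with reagent were preincubated 5 h at 37 °C before compound addition.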

[5] = A CellTox Green Cytotoxicity Assay to monitor cytotoxicity in HEK293 cells - 0 hour (AID 1224869); note: nearly all actives have a fitted effect of over 50% in size; note: potency is the fitted concentration of half-maximal effect
In short: (§2)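 Each value comes from one timepoint of a single continuous run in which HEK293 cells with CellTox Green were exposed to compound for up to 40 h at 37 C, dye fluorescence rising with cell death.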

[6] = qHTS RealTime-Glo MT Cell Viability Assay in HepG2 cells - 40 hour (AID 1224870); note: nearly all actives have a fitted effect of over 50% in size; note: potency is the fitted concentration of half-maximal effect
In short: (§3)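 Real-time viability: cells seeded at 600 per well together with NanoLuc and cell-permeant prosubstrate, compounds added after 5 h incubation. Luminescence tracked at 0, 8, 16, 24, 32 and 40 h of exposure.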

[7] = A CellTox Green Cytotoxicity Assay to monitor cytotoxicity in HEK293 cells - 40 hour (AID 1224871); note: nearly all actives have a fitted effect of over 45% in size; note: potency is the fitted concentration of half-maximal effect
In short: as §2

[8] = qHTS RealTime-Glo MT Cell Viability Assay in HEK293 cells - 16 hour (AID 1224872)
In short: (§4)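 Viability tracked continuously by luminescence as live cells reduce a prosubstrate for NanoLuc; HEK293 cells preincubated 5 h, compound-treated at 37 C, and read at 0, 8, 16, 24, 32 and 40 h.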

[9] = qHTS RealTime-Glo MT Cell Viability Assay in HepG2 cells - 8 hour (AID 1224873); note: nearly all actives have a fitted effect of over 55% in size
In short: as §3

[10] = qHTS RealTime-Glo MT Cell Viability Assay in HEK293 cells - 40 hour (AID 1224874); conditions: RealTime-Glo luminescence; max response: stronger effect = lower value; note: nearly all actives have a fitted effect of over 50% in size
In short: (§5)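 qHTS format; HEK293 cells with NanoLuc/prosubstrate reagent, 37 C/5% CO2 for 5 h pre-dosing; compounds 23 nL in DMSO; luminescence at each time point reflects viable cells.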

[11] = A CellTox Green Cytotoxicity Assay to monitor cytotoxicity in HEK293 cells - 24 hour (AID 1224875); note: nearly all actives have a fitted effect of over 45% in size; note: potency is the fitted concentration of half-maximal effect
In short: as §2

[12] = A CellTox Green Cytotoxicity Assay to monitor cytotoxicity in HepG2 cells - 16 hour (AID 1224876); note: nearly all actives have a fitted effect of over 45% in size; note: potency is the fitted concentration of half-maximal effect
In short: (§6)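 Continuous culture of HepG2 cells with a membrane-impermeant DNA dye; rising fluorescence marks dead cells. Compound exposure lasted up to 40 h at 37 C, with reads every 8 h from 0 h.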

[13] = qHTS RealTime-Glo MT Cell Viability Assay in HepG2 cells - 32 hour (AID 1224877); note: nearly all actives have a fitted effect of over 55% in size
In short: as §1

[14] = A CellTox Green Cytotoxicity Assay to monitor cytotoxicity in HepG2 cells - 24 hour (AID 1224878); note: nearly all actives have a fitted effect of over 45% in size; note: potency is the fitted concentration of half-maximal effect
In short: as §6

[15] = A CellTox Green Cytotoxicity Assay to monitor cytotoxicity in HepG2 cells - 40 hour (AID 1224879); note: nearly all actives have a fitted effect of over 40% in size; note: potency is the fitted concentration of half-maximal effect
In short: as §6

[16] = qHTS RealTime-Glo MT Cell Viability Assay in HEK293 cells - 0 hour (AID 1224880)
In short: as §5

[17] = qHTS assay to identify small molecule antagonists of the estrogen related receptor (ERR) signaling pathway from Tox21 library (AID 1224848); note: nearly all actives have a fitted effect of over 50% in size
In short: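 Reading was by luminescence 30 min after ONE-Glo addition. Before that, ERR cells at 2,000 per well had rested 6 h at 37 C/5% CO2 and then received pin-tooled compounds in DMSO for 18 h at 37 C.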

[18] = qHTS assay to identify small molecule agonists of the estrogen related receptor (ERR) signaling pathway from Tox21 library (AID 1224849; calls by dose curve; note: nearly all actives have a fitted effect of over 15% in size); conditions: ERR reporter cell line, ONE-Glo luciferase, 18 h; at 92.4 µM (top of the series) unless noted
In short: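 We plated ERR reporter cells, waited 6 h, added compounds in DMSO by pin tool and incubated them 18 h at 37 C. ONE-Glo was then added and luminescence read after 30 min.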

[19] = qHTS RealTime-Glo MT Cell Viability Assay in HEK293 cells - 32 hour (AID 1224868)
In short: as §4
% is set by controls: 0 for no effect and ±100 for the full control effect.

CC(=O)NCCCS(=O)(=O)O
inactive: Potency [1] | outcome [2] | Potency [3] | Potency [4] | Potency [6] | Potency [8] | Potency [9] | max response [10] 14.9% | Potency [13] | Potency [16]
active: Potency [5] 18.9 µM | Potency [7] 16.9 µM | Potency [11] 16.9 µM | Potency [12] 18.9 µM | Potency [14] 18.9 µM | Potency [15] 18.9 µM

CC(C)c1ccccc1C(C)C
inactive: Potency [1] | outcome [2] | Potency [3] | Potency [4] | Potency [5] | Potency [6] | Potency [7] | Potency [8] | Potency [9] | Potency [11] | Potency [13] | Potency [14] | Potency [15] | Potency [16]

COc1cc(C(C)(C)C)c(O)c(C(C)(C)C)c1
active: Potency [7] 43.6 µM | Potency [11] 43.6 µM
inactive: Potency [1] | outcome [2] | Potency [17] | activity change, positive = activation [18] -4.21% | Potency [4] | Potency [19] | Potency [5] | Potency [6] | Potency [9] | max response [10] 1.44% | Potency [13] | Potency [16]

CCN1CCC[C@H]1CNC(=O)c1c(OC)ccc(Br)c1OC
inactive: Potency [1] | outcome [2] | Potency [4] | Potency [19] | Potency [5] | Potency [6] | Potency [7] | Potency [8] | Potency [11] | Potency [12] | Potency [14] | Potency [15] | Potency [16]

C=Cc1c(C)c2cc3[nH]c(cc4nc(cc5nc(cc1[nH]2)C(C)=C5CCC(=O)O)C(CCC(=O)O)=C4C)c(C)c3C=C
inactive: Potency [3] | activity change, positive = activation [18] -18% [at 42.5 µM] | Potency [4] | Potency [19] | Potency [5] | Potency [6] | Potency [7] | Potency [8] | Potency [9] | max response [10] -11.2% | Potency [11] | Potency [12] | Potency [13] | Potency [14] | Potency [15] | Potency [16]
active: Potency [1] 19 µM

O=C(CC(=O)c1ccccc1)c1ccccc1
inactive: Potency [1] | Potency [3] | Potency [17] | Potency [4] | Potency [19] | Potency [5] | Potency [6] | Potency [8] | max response [10] -4.39% | Potency [11] | Potency [12] | Potency [13] | Potency [14] | Potency [15] | Potency [16]
active: activity change, positive = activation [18] 58.5%

CCCCCCCCCCCCCCCBr
inactive: Potency [1] | outcome [2] | Potency [4] | Potency [19] | Potency [5] | Potency [6] | Potency [9] | Potency [11] | Potency [12] | Potency [14] | Potency [15] | Potency [16]

Nc1ccc(C(=O)Nc2ccccc2N)cc1
active: Potency [1] 12 µM | activity change, positive = activation [18] 21.9% [at 42.5 µM] | Potency [6] 13.4 µM | Potency [15] 5.35 µM
inactive: outcome [2] | Potency [3] | Potency [17] | Potency [4] | Potency [5] | Potency [7] | Potency [9] | Potency [11] | Potency [12] | Potency [16]

Cc1ccc(C(C)c2ccc(C)c(C)c2)cc1C
inactive: Potency [1] | outcome [2] | Potency [4] | Potency [19] | Potency [5] | Potency [6] | Potency [7] | Potency [8] | Potency [9] | max response [10] -0.95% | Potency [11] | Potency [12] | Potency [13] | Potency [14] | Potency [15] | Potency [16]

NCc1ccccc1
inactive: Potency [1] | outcome [2] | Potency [17] | Potency [4] | Potency [19] | Potency [5] | Potency [6] | Potency [7] | Potency [9] | Potency [11] | Potency [12] | Potency [13] | Potency [14] | Potency [15] | Potency [16]

CC/C(=C\C(=N/O)C(N)=O)C(C)[N+](=O)[O-] (configuration not stated)
inactive: Potency [1] | outcome [2] | Potency [3] | Potency [17] | activity change, positive = activation [18] 4.01% | Potency [4] | Potency [5] | Potency [6] | Potency [8] | Potency [9] | max response [10] 22.3% | Potency [12] | Potency [14] | Potency [16]

CCCCCCc1ccc(N)cc1
active: Potency [12] 49 µM | Potency [14] 49 µM | Potency [15] 49 µM
inactive: Potency [1] | outcome [2] | activity change, positive = activation [18] -26.6% | Potency [4] | Potency [5] | Potency [6] | Potency [7] | Potency [8] | max response [10] 4.72% | Potency [11] | Potency [16]

Cc1cc(C)c(S(=O)(=O)O)cc1N=Nc1cc(S(=O)(=O)O)c2ccccc2c1O
inactive: Potency [1] | outcome [2] | Potency [4] | Potency [5] | Potency [6] | Potency [7] | Potency [9] | Potency [11] | Potency [14] | Potency [15] | Potency [16]

NC1CCN(c2nc3c(cc2F)c(=O)c(C(=O)O)cn3-c2ccc(F)cc2F)C1 (configuration not stated)
inactive: Potency [1] | outcome [2] | Potency [3] | Potency [17] | Potency [4] | Potency [19] | Potency [5] | Potency [6] | Potency [7] | Potency [8] | Potency [9] | max response [10] -1.98% | Potency [11] | Potency [12] | Potency [13] | Potency [14] | Potency [15] | Potency [16]

Nc1nc(N)c2nc(CNc3ccc(C(=O)N[C@@H](CCC(=O)O)C(=O)O)cc3)cnc2n1
inactive: Potency [1] | Potency [3] | activity change, positive = activation [18] -62.3% | Potency [4] | Potency [5] | Potency [6] | Potency [7] | Potency [8] | Potency [11] | Potency [12] | Potency [13] | Potency [14] | Potency [15] | Potency [16]

CCCCC(CC)(CO)CO
inactive: Potency [1] | outcome [2] | Potency [3] | Potency [4] | Potency [5] | Potency [6] | Potency [7] | Potency [8] | Potency [9] | max response [10] -0.853% | Potency [11] | Potency [12] | Potency [13] | Potency [14] | Potency [15] | Potency [16]

ClC(Cl)(Cl)c1ccc(C(Cl)(Cl)Cl)cc1
inactive: Potency [1] | outcome [2] | Potency [4] | Potency [5] | Potency [6] | Potency [8] | max response [10] -9.34% | Potency [11] | Potency [12] | Potency [13] | Potency [14] | Potency [15] | Potency [16]
